± gives the uncertainty stated by the source.
Each compound was assayed on U87 (assay: cell viability relative to vehicle control; higher = less growth inhibition (less active)). Conditions: 10 µM; 72 h.
Work on CN(Cc1cnc2nc(N)nc(N)c2n1)c1ccc(C(=O)N[C@@H](CCC(=O)O)C(=O)O)cc1 yielded a cell viability of 72.9 ± 0.73%.
Compound Fc1ccc([C@@H]2CCNC[C@H]2COc2ccc3c(c2)OCO3)cc1 has a cell viability of 104.5 ± 1%.
C[C@@H](O)[C@H]1C(=O)N2C(C(=O)O)=C(S[C@@H]3CN[C@H](C(=O)N(C)C)C3)[C@H](C)[C@H]12 showed a cell viability of 106.4 ± 0.79%.
NC(N)=NC(=O)c1nc(Cl)c(N)nc1N showed a cell viability of 93.54 ± 0.1%.
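Also: viable cell number estimated from Alamar Blue fluorescence read at 560/90, part of a single-dose primary screen of an FDA-approved drug library.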
